Laboratory results published in PubChem BioAssay (EPA / NIEHS).
Active and inactive are the calls of the source. How the source made its calls: active means hit-call score of the fitted dose curve at least 0.9, where 1 is the maximum; inactive means score below 0.9.

Test: ATG_Sox_CIS: Attagene CIS-FACTORIAL HepG2 Assay for human SRY-box transcription factor (SOX) (AID 2282960)
Conditions: HepG2 Attagene cis-factorial SOX reporter, mRNA; actives raise or lower the signal
Description: ATG_CIS is a cell-based, multiplexed-readout assay that uses HepG2, a human liver cell line, with measurements taken at 24 hours after chemical dosing in a 24-well plate.ATG_Sox_CIS is one of 52 assay component(s) measured or calculated from the ATG_CIS assay. It is designed to make measurements of mRNA induction, a form of inducible reporter, as detected with fluorescence intensity signals by Reverse transcription polymerase chain reaction (RT-PCR) and Capillary electrophoresis technology.Data from the assay component ATG_Sox_CIS was analyzed into 1 assay endpoint. This assay endpoint, ATG_Sox_CIS, was analyzed with bidirectional fitting relative to DMSO as the negative control and baseline of activity. Using a type of inducible reporter, measures of mRNA for gain or loss-of-signal activity can be used to understand the reporter gene at the transcription factor-level as they relate to the gene SOX1. Furthermore, this assay endpoint can be referred to as a primary readout, because this assay has produced multiple assay endpoints where this one serves a reporter gene function. To generalize the intended target to other relatable targets, this assay endpoint is annotated to the dna binding intended target family, where the subfamily is HMG box protein.
Human liver HepG2 cells are transiently transfected with multiple reporter transcription units (MRTUs) in 6-well plates using FuGene 6 reagent (Roche; 3 ml FuGene/1 mg DNA). The MRTU constructs are regulated by a cis-regulating element (promoter). […] A major difference between the CIS and TRANS system is that in CIS activities of endogenous TFs are measured, whereas the TRANS assay evaluates changes in activities of exogenous, chimeric NR-Gal4 proteins. […] At the end of 24 hour incubation, total RNA was isolated using TriZol reagent (Invitrogen). The isolated RNA is then reverse-transcribed using oligo(dT) primer and Mo-MLV reverse transcriptase (Invitrogen) with DNAse I (Ambion) treatment for 30 min. The one-tenth of the produced cDNA was amplified by PCR using Taq DNA polymerase (Invitrogen) and two reporter sequence-specific primers. The PCR products were fluorescently labeled by primer extension with 6-arboxyfluorescein (6-FAM) 5'-labeled reporter sequence-specific primer (2 min at 95 C, 20 s at 68 C and 10 min at 72 C) and these products were digested with 5U of HpaI (New England Biolabs) for 2h at 37 C. The fragments were purified using Qiaquick PCR columns (Qiagen), analyzed on an ABI 3130xL genetic analyzer (Applied Biosystems) with peak positions identified by using a set of X-rhodamine (ROX)-labeled MapMarker1000 molecular weight standards (BioVentures). The raw capillary electrophoresis data was processed using Attagraph software (Attagene).
With `Clc1cccc(Cl)n1` the outcome was “inactive”. With `O=C1CCCCCCCCCCOCCCCO1` the outcome was “inactive”. For `CC1CCC(C(C)CS)CC1S` (stereo not given), the AC50 was 52.9 µM (active). With `CCCC/C=C\CCCCCCCCCC=O` the outcome was “inactive”. For `O=Nc1ccc(Nc2ccccc2)cc1`, the AC50 was 47.6 µM (active). With `CC(C)[C@@H]1CC[C@@H](C)CC1=O` the outcome was “inactive”. For `CCN(CC)c1ccc2c(-c3ccccc3C(=O)O)c3ccc(=[N+](CC)CC)cc-3oc2c1`, the outcome was “inactive”. With `OC1C(O)C(O)C(O)C(O)C1O` (stereo not given) the outcome was “inactive”. With `Cc1ccc(C=O)s1` the outcome was “inactive”. For `CCC(=O)/C=C/C1C(C)=CCCC1(C)C` (stereo not given), the outcome was “inactive”. For `CCOC(=O)c1ccccc1OC`, the outcome was “inactive”. For `O=S(=O)(O)c1cccc2c(S(=O)(=O)O)cccc12`, the outcome was “inactive”. For `CC1CC(OC(=O)c2ccccc2O)CC(C)(C)C1` (stereo not given), the outcome was “inactive”. For `CC(=O)Nc1ccc(CC(=O)O)cc1`, the outcome was “inactive”. For `C=C[C@@H](C)CCC=C(C)C`, the outcome was “inactive”. With `CC(=O)/C=C/C1=C(C)CCCC1(C)C` the outcome was “inactive”. For `CC(C)=CCCC(C)CC=O` (stereo not given), the outcome was “inactive”. With `Nc1nc2ccc([N+](=O)[O-])cc2s1` the outcome was “inactive”. In the case of `Clc1sc(Cl)c(Cl)c1Cl`, the outcome is reported as “inactive”. In the case of `CCCc1ccccc1O`, the outcome is reported as “inactive”. For `CCCc1c(OCCCOc2ccc(OCC(=O)O)cc2)ccc(C(C)=O)c1O`, the outcome was “inactive”. In the case of `Cc1c(Cl)c(=O)oc2cc(O)ccc12`, the outcome is reported as “inactive”. With `CNC[C@H](O)c1cccc(O)c1` the outcome was “inactive”. In the case of `O=C(O)c1cccc([N+](=O)[O-])c1`, the outcome is reported as “inactive”. In the case of `N#Cc1ccccc1`, the outcome is reported as “inactive”. In the case of `CCCCCCCCCCCCCCCC(=O)O`, the outcome is reported as “inactive”. In the case of `O=CCCc1ccccc1`, the outcome is reported as “inactive”. For `c1ccc2[nH]ccc2c1`, the outcome was “inactive”. With `COc1ccc(NC(=O)CC(C)=O)cc1` the outcome was “inactive”. For `CC[C@]12CCCN3CCc4c(n(c5ccccc45)[C@@](O)(C(=O)OC)C1)[C@@H]32`, the outcome was “inactive”. For `C[C@H]1C[C@@H]2[C@H]([C@@H](O)C[C@@]3(C)[C@H]2CC[C@]3(O)C(=O)CO)[C@@]2(C)C=CC(=O)C=C12`, the outcome was “inactive”. With `C=CC(=O)OCCn1c(=O)n(CCOC(=O)C=C)c(=O)n(CCOC(=O)C=C)c1=O` the outcome was “inactive”. In the case of `CCCCOCCOCCOCCOCCO`, the outcome is reported as “inactive”. With `COCCOCCOCCOCCOCCO` the outcome was “inactive”. In the case of `CC(O)C(C)O` (stereo not given), the outcome is reported as “inactive”. In the case of `CC(C)(C)C(=O)c1ccccc1`, the outcome is reported as “inactive”. For `O=c1oc(=O)c2cc3c(=O)oc(=O)c3cc12`, the outcome was “inactive”. With `CC(C)=CCC/C(C)=C/COC=O` the outcome was “inactive”. With `CCC/C=C/C=O` the outcome was “inactive”. With `CC(C)(C#N)c1cc(Cn2cncn2)cc(C(C)(C)C#N)c1` the outcome was “inactive”.
